Assay outcomes as filed in PubChem.
Shown are actives, neighbours in structure and some others; about 12% of the full set was active somewhere.
Pf growth 96h = inhibits malaria parasite growth, 96 h. P. falciparum luciferase reporter growth, 96 h. Potency, µM (top dose mostly 28.7 µM), without a hit: at the top dose activity change, negative = inhibition, usual class: inhibitors. actives 6.9% (n = 320,000). AID 504834; further: on the % scale 0 is the no-effect control and ±100 the full control effect
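Compounds incubated with erythrocytes infected by luciferase-expressing P. falciparum (2% hematocrit, 0.05% parasitemia final) for 96 hours, 37 C in 5% CO2. Growth inhibition scored as decreased luciferase luminescence.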
NS1 inh = inhibitors of influenza NS1 protein function; Potency, µM (doses to about 46.1 µM), inactives show top-dose activity, positive = more growth; AID 2326; actives 0.4% (n = 270,000); calls by dose curve; further: actives are rising curves; nearly all actives have a fitted effect of over 50% in size
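Growth recovery, yeast-based: influenza A NS1 expressed in S. cerevisiae causes slow growth, and suppressors are detected by OD600. The parent strain without NS1 is used as positive control.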
HCV inh = HCV inhibition | actives 3.4% (n = 340,000) | Huh7.5.1 HCVcc-Cre infection, luciferase reporter, 44 h | AID 651820 | Potency, µM (series often up to 41.8 µM), without a hit: top-dose activity change, negative = inhibition, most hits filed as inhibitors; further: on the % scale 0 is the no-effect control and ±100 the full control effect
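Whole-lifecycle infectious HCVcc-Cre system; cells 1,000/well, compound then virus (~0.5 moi) added 4 h after plating, 44 h culture. Luciferase read 15 sec following 15 min substrate incubation, room temp.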
SARS PLP yeast = inhibitors of SARS-CoV papain-like protease in yeast. AID 485353. S. cerevisiae expressing SARS-CoV PLpro, growth rescue. Potency, µM (doses to about 32.9 µM), inactives show at the top dose activity, positive = growth rescue, most hits filed as activators. actives 0.19% (n = 330,000); calls by dose curve; further: 0% is about no effect; nearly all actives have a fitted effect of over 55% in size
AMA1-RON2 inh = AMA1-RON2 (P. falciparum) interaction inhibition | AlphaScreen AMA1-biotinylated RON2 peptide binding | Potency, µM (series often up to 58.2 µM), without a hit: at the highest dose activity change, negative = inhibition, hits mostly inhibitors | actives 0.2% (n = 360,000) | AID 720542;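 further: 0% = vehicle wells and -100% = peptide control; nearly all actives have a fitted effect of over 45% in size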
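AMA1 (3D7) with his tag at 25 nM final met compounds first, then biotinylated RON2 peptide at 25 nM; detection used donor plus acceptor beads, 10 µg/mL apiece, read by AlphaScreen after 30 min at room temperature.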
Pf growth 48h = inhibits P. falciparum growth in the first generation, 48 h. P. falciparum luciferase growth in erythrocytes, 48 h. Potency, µM (doses to about 28.7 µM), inactives show at the top dose activity change, negative = inhibition, most hits filed as inhibitors. actives 5.9% (n = 310,000); further: on the % scale 0 is the no-effect control and ±100 the full control effect
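Parasite viability was followed by luminescence of a genomically integrated firefly luciferase. Cultures held 0.1% parasitemia at 2% hematocrit (final), incubated under 5% CO2 at 37 C.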
Starred values were filed as active, the others as inactive; ? = inconclusive; . = not tested or not shown; [ ] = remark or other dose. Unless noted, the call rests on the fitted dose curve; in most records, active means well fitted curve in the direction sought with a large enough effect; inconclusive means small, poorly fitted or top-dose-only effect, or another doubt; inactive means no such curve, though single readings can be large; an effect the other way counts as inactive or inconclusive. Potency means the concentration at half of the fitted maximal effect.

SMILES	Pf growth 96h	NS1 inh	HCV inh	SARS PLP yeast	AMA1-RON2 inh	Pf growth 48h
Cc1cc(-c2ccccc2)c2c(=O)n(-c3ccccc3)[nH]c2n1	0.0037µM*	25%	-4%	16%	-2%	38%
CCOC(=O)c1cc(-c2ccccc2)sc1NC(=O)C(C)(C)C	?	-13%	-20%	9%	11%	9.3µM*
CC(C)CC(NC(=O)C(NC(=O)OC(C)(C)C)C(C)C)C(=O)NC(CCC(=O)OCc1ccccc1)C(N)=O (stereo unspecified)	?	11%	3%	0%	-14%	1.9µM*
COc1ccc(-c2csc(NC(=O)COC(=O)Cc3ccccc3)n2)cc1OC	54%	25%	-11%	2%	.	13%
CCN1C(=NCC(C)C)N[C@@H](c2cccc(C(F)(F)F)c2)C(C(=O)OC)=C1C	0.93µM*	1%	-15%[8.37 µM]	-1%	2%	13µM*
CC(Cc1ccccn1)NC(=O)c1ccc(OC2CCN(CCc3ccccc3)CC2)cc1 (stereo unspecified)	13%	2%	?	21%	-5%	12µM*
Cc1cc(C)cc(NC(=O)c2ccc(S(=O)(=O)N(C)CC3CCCO3)cc2)c1 (stereo unspecified)	2.6µM*	-52%	-20%	-2%	-1%	?
O=C(NC(=S)Nc1ccc(-c2nc3ncccc3o2)cc1)c1ccccc1F	-14%	3%	?	1%	26%	-12%
COc1ccc(/C=N/NC(=O)c2c(Br)cnn2C)c2ccccc12	-22%	11%	?	-2%	9%	-14%
COc1cc(/C=C2\N=C(c3c(-c4ccccc4)noc3C)OC2=O)ccc1OC(C)=O	4%	.	-6%	5%	-5%	13µM*
Cc1ccc(C23CC4CC(CC(NC(=O)NCCN(C)C)(C4)C2)C3)cc1	?	6%	?	0%	0%	.
Cc1cccn2c(=O)c3cc(C(=O)NC4CCCC4)sc3nc12	?	-35%	?	-10%	6%	?
Cc1cccc(NC(=O)NCCc2c[nH]c3ccccc23)c1	37%	-1%	-2%	0%	-24%	-1%
Cn1c(SCC(=O)Nc2sccc2C#N)nnc1C1CC1	.	.	4%	-5%	-7%	.
CCn1c2ccccc2c2cc(NC(=O)CSc3nnc(-c4cccc(OC)c4)n3N)ccc21	?	3%	8.9µM*	7%	-10%	?
Cc1cc(C)c(C#N)c(N2CCN(Cc3ccccc3)CC2)n1	.	-3%	?	-1%	2%	0%
CC(C)NC(=S)NC(=O)c1ccc(-c2ccccc2)cc1	22%	-13%	14µM*	3%	-9%	?
CCN(CC(=O)Nc1cc(S(=O)(=O)N2CCCCC2)ccc1Cl)Cc1ccccc1	10µM*	.	?	-2%	-3%	10µM*
O=C(OCC(=O)N(CCc1ccccc1)Cc1ccccc1)c1cccc(S(=O)(=O)N2CCOCC2)c1	.	.	-20%	.	0%	.
Cc1ccc(NS(=O)(=O)c2ccc(-c3cnc(C4CC4)o3)cc2)cc1	12µM*	-42%	?	-17%	-5%	7%
CC(=O)c1cccc(NC(=O)C2(C)Cc3c(-c4cccc(C(F)(F)F)c4)ccnc3O2)c1 (stereo unspecified)	.	.	.	.	-6%	.
COCCC(=O)N1CCC(Oc2ccc(C(=O)N3CCCCC3CCO)cc2)CC1 (stereo unspecified)	4.7µM*	12%	1%	-6%	9%	-21%
Cc1ccc(S(=O)(=O)N2CCC3(CC2)OCCN3S(=O)(=O)c2c(C)cc(C)cc2C)cc1	?	.	10µM*	5%	-5%	10µM*
COc1ccc(-c2csc3ncnc(Cl)c23)cc1	19%	-2%	-1%	1%	17%	1.3µM*
N#Cc1sc2nc3c(c(-c4ccco4)c2c1N)CCCC3	-24%	-5%	7.9µM*	-20%	26%	6%
SMILES	Pf growth 96h	NS1 inh	HCV inh	SARS PLP yeast	AMA1-RON2 inh	Pf growth 48h
Cc1ccc(CNC(=O)CSCc2cccc(F)c2)cc1	0%	.	-3%	-2%	-1%	86%
Cc1onc(-c2c(Cl)cccc2Cl)c1C(=O)N=C(N)N1CC(C)OC(C)C1 (stereo unspecified)	12µM*	-3%	-13%	0%	3%	3.3µM*
COC(=O)CN1C(=O)Nc2ccc(Br)cc2C1c1ccccc1 (stereo unspecified)	3.7µM*	-1%	-15%	10%	-11%	-23%
O=C(CC1CCCCC1)NCc1ccccc1Cl	?	-1%	-10%	-1%	6%	163%
COc1ccc(NC(=O)COc2ccccc2C)cc1S(=O)(=O)N1CCCCC1	?	.	8.9µM*	-2%	-3%	-19%
CCON=O	2.7µM*	.	.	.	.	-75%
COc1cccc(OCCn2cc(C(C)=O)c3ccccc32)c1	?	-33%	?	-4%	-1%	9.3µM*
CCCN1CCc2c(sc(NC(=O)c3ccc(S(=O)(=O)N(C)c4ccccc4)cc3)c2C(N)=O)C1	9.3µM*	19%	?	-2%	-12%	9.3µM*
CC(C)C[C@H]1CNC(=S)N1C[C@H]1CCCN1C[C@H](Cc1ccccc1)N1C[C@H](CC(C)C)N(CCc2ccccc2)C1=S	.	.	.	.	5%	.
CCc1cccc(CN2CCC(CNC(=O)Nc3ccc(Cl)cc3)CC2)c1	?	4%	7%	0%	4%	4.7µM*
CC(C)CCn1nnnc1CN1CCN(C(=O)c2ccco2)CC1	?	-2%	-4%	-1%	-21%	8%
N#CC(C(=O)Nc1cccc(Cl)c1)=C1Nc2ccccc2N1	-12%	20%	?	0%	-5%	15%
Cc1ccc(C(=O)Nc2c(C)n(C)n(-c3ccccc3)c2=O)cc1	-11%	-1%	11%	0%	-7%	17%
COc1cc2sc(C)nc2c2ccccc12	?	-4%	10µM*	-4%	0%	18%
C=CCc1cc(/C=C2/NC(=O)NC2=O)cc(OCC)c1O	1µM*	.	-20%	1%	1%	-4%
CCOC(=O)CSC1=C(C#N)C(c2ccco2)C(C(=O)Nc2cccc(C(F)(F)F)c2)=C(C)N1 (stereo unspecified)	5%	?	?	3%	1%	10µM*
COc1ccc(CNC(=S)Nc2ccc3nc(N4CCN(C)CC4)cc(C)c3c2)cc1	?	-3%	?	1%	-5%	?
Cc1ccc(S(=O)(=O)N2CCN(Cc3cc4c(cc3Br)OCCO4)CC2)cc1	?	.	?	4%	-10%	?
Cc1nn(-c2ccccc2)c(Cl)c1CN(C(=O)CCl)c1cccc2ccccc12	?	-3%	?	-46%	-3%	3.7µM*
